Results published in PubChem BioAssay (NCI).
This is part of a sample that, as a whole, favours compounds with a hit. Of some 83,000 tested, about 20% had one in any assay.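 Negative percent growth values reflect cell death: -40 means 40% of the cells present at the start died, and -100 means all died.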 A number with no mark means an inactive call. Active and inactive are the calls of the source.

test system: HCT-15 colon; experiment: NCI-60 one-dose screen, 48 h (100 = growth as untreated, 0 = no growth, -100 = all killed); conditions: 10 µM
Method: Growth inhibition of the HCT-15 human tumor cell line is measured as a screen for anti-cancer activity. Cells are grown in 96 well plates and exposed to the test compound for 48 hours. Compounds are tested at a single concentration, which is 10^-5 M for most compounds. The reported endpoint is percent growth (GI% or GIPRCNT), where numbers from 0 - 100% represent growth inhibition, and numbers from -100% - 0 represent cell death. For example, a value of 40 represents 60% growth inhibition. A value of 0 means no net growth occurred over the course of the experiment. A value of -40 indicates 40% of cells at the beginning of the experiment died by the end of the experiment. A value of -100 means all cells are dead at the end of the experiment.
NCI-60 Human Tumor Cell Lines Screen was performed using the standard one-dose NCI protocol, which is described in more detail at https://dtp.cancer.gov/discovery_development/nci-60/default.htm.
Compounds with GIPRCNT values below 10 were considered active. Activity score was based on GIPRCNT using the following formula: […]
Score is 0 for GIPRCNT values of 100 or above, 50 for GIPRCNT values of 0, and 100 for GIPRCNT values of -100.

Structure (SMILES)	growth
NNC(=O)Oc1c(Cl)cc(Cl)cc1[N+](=O)[O-]	99.2%
C=C(NC(=O)C(=C)NC(=O)c1csc(C2=NC3c4csc(n4)C4NC(=O)c5csc(n5)C(C(C)(O)C(C)O)NC(=O)C5CSC(=N5)C(=CC)NC(=O)C(C(C)O)NC(=O)c5csc(n5)C3(CC2)NC(=O)C(C)NC(=O)C(=C)NC(=O)C(C)NC(=O)C(C(C)CC)NC2C=Cc3c(C(C)O)cc(nc3C2O)C(=O)OC4C)n1)C(N)=O (stereo not given)	36.9%
CCN(CC)CCCOc1cccc2c1C(=O)c1cccc(OCCCN(CC)CC)c1C2=O	34.5%
COc1ccc(/C(C#N)=C/c2ccccc2OC)cc1	23.8%
COc1cc(/C=C/c2cc(/C=C/c3ccc(O)c(OC)c3)nc(N)n2)ccc1O	29.5%
CC(=O)Nc1ccc(S(=O)(=O)N/N=C(\C)c2ccc(C)cc2C)cc1	100%
OCC1OC(n2cnc3c(NCc4ccco4)ncnc32)C(O)C1O (stereo not given)	6.12% (active)
O=[N+]([O-])c1cccc(/C=N/NC(=S)NC23CC4CC(CC(C4)C2)C3)c1	96%
Cc1ccc(-n2nnnc2N)c(C)c1	106%
CCCCC1(O)CCCCC1	110%
COc1ccc(/C(C#N)=C/c2cccc(OC)c2OC)cc1	68.1%
Fc1ccc2[nH]cc(-c3nc(-c4ccsc4)cs3)c2c1	91.4%
Oc1ccc(-c2[nH]c3ccccc3c2-c2nc3ccccc3o2)cc1	25.4%
CCOC(=O)c1cc(C(=O)c2ccc(F)cc2F)n2ccccc12	79.9%
NC1=NC(c2ccc(Cl)cc2)C2=C(N1)/C(=C/c1ccc(Cl)cc1)CCC2 (stereo not given)	58.3%
COc1cc(-c2nn(-c3ccc(NC(=O)NCCNS(=O)(=O)c4ccc(F)cc4)cc3)cc2-c2ccncc2)ccc1Cl	47.7%
COc1cc(-c2nn(-c3cccc(NC(=O)CCNc4ccc(N5CCOCC5)cc4)c3)cc2-c2ccncc2)ccc1Cl	14.2%
C/C=C/CSC(C)(C)C(=O)NC	100%
CC(=O)/C(=C/c1ccc(Br)cc1)C(=O)c1ccccc1	46.6%
COc1cc2c3c(n(C4CCN(C)CC4)c(=O)c2cc1OC)-c1cc2c(cc1C3=O)OCO2	71.5%

Structure (SMILES)	growth
Cc1cc(CSc2ccccc2C(=O)N2CC=C(c3ccccc3)CC2)on1	95.2%
CC(C)(O)CCl	102%
CNC(=O)c1c(I)c(NC(C)=O)c(I)c(C(=O)O)c1I	105%
C=CCn1c(SCC(=O)Nc2ccc(C(=O)/C=C/c3ccc(Cl)cc3)cc2)nnc1-c1cc(-c2ccccc2)nc2ccccc12	8.31% (active)
C#C[C@]1(O)CCC2C3CCc4cc(OC5CCCC5)ccc4C3CC[C@@]21C (stereo not given in full)	24%
CCC(c1ccc(OC)cc1)C(CC)c1ccc(O)c(CN2CCN(C)CC2)c1 (stereo not given)	1.58% (active)
Cc1nn(-c2ccc(-c3ccc(OC(F)(F)F)cc3)cc2)c2nc(Cc3ccccc3)nc(N)c12	76.9%
O=C1CCn2c1c(O)c1ccccc1c2=O	114%
Nc1ccc(/C=N/Nc2ccnc3c(O)cccc23)c2cccnc12	26.1%
COc1ccc(-c2nn(-c3cccc(Cl)c3)cc2-c2nc(N)[nH]c(=O)c2C#N)cc1	65.4%
c1ccc2c(c1)Cc1ccccc1N2CCN1CCCCC1	94.2%
Cc1ccc(N=Nc2ccccc2)cc1	99.5%
Cc1ccc(NCCN(C)CC(C)O)c2c(=O)c3ccc(Cl)cc3sc12 (stereo not given)	21.2%
Cc1ccc(S(=O)(=O)N/N=C2\CCCc3ccccc32)cc1	109%
CCN(CC)CCOc1cccc2c1C(=O)c1ccccc1C2=O	94.6%
Cc1ccc2nc(Cl)c(-c3nc4ccccc4o3)cc2c1	79.4%
Cc1cc(C)nc(NS(=O)(=O)c2ccc(Nc3nc4nc(NCc5ccccc5)nc(-c5ccc(O)cc5)c4c(=O)[nH]3)cc2)n1	18.5%
O=C(CCNC(=O)c1nc(-c2ccccc2)n(-c2ccc(Cl)cc2)n1)NO	104%
O=c1oc2c(cc1-c1ccc(F)cc1)C(O)Oc1ccccc1-2 (stereo not given)	63.4%
COc1ccc(Nc2cnc3cc(NS(=O)(=O)c4ccc(C)cc4)ccc3n2)cc1	59.8%
